The text below walks through data of PubChem BioAssay (NCI).

About 79,000 compounds went through this panel and 15% of them were active in at least one assay; those are over-represented in the sample as a whole. Values without a mark were called inactive. Active and inactive are the calls of the source. Rule as the data show it: active = growth inhibition above about 70%; inactive = the rest.

Assay [1] is described as follows: NCI Yeast Anticancer Drug Screen. Data for the rad50 strain (AID 155).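 Also: 0% = growth of vehicle-only cultures of the same strain.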 To be noted: S. cerevisiae rad50 strain growth inhibition, stronger effect = higher value. The procedure, abridged: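 Relative growth inhibition (compound vs vehicle) was measured in yeast with a defined repair-gene alteration.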
A short description of assay [2]: NCI Yeast Anticancer Drug Screen. Data for the mec2-1 strain (AID 157). To be noted: S. cerevisiae mec2-1 strain, stronger effect = higher value. An outline of the steps: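 Growth inhibition is read against vehicle-treated controls after compound exposure of the mec2-1 yeast strain, which is defective in DNA damage repair or cell cycle control.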
Assay [3] can be described thus: NCI Yeast Anticancer Drug Screen. Data for the sgs1 mgt1 strain (AID 161).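 Also: 0% = growth of cultures given vehicle only.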 To be noted: S. cerevisiae sgs1 mgt1 strain, stronger effect = higher value. The procedure, abridged: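 Percent growth inhibition was derived by comparing compound-exposed mutant yeast with vehicle-exposed cultures. The strain carries alterations in DNA damage repair.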
The nature of assay [4]: NCI Yeast Anticancer Drug Screen. Data for the cln2 rad14 strain (AID 165).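 Also: 0% = growth equal to vehicle treated cultures.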 The settings on record: S. cerevisiae cln2 rad14 strain, stronger effect = higher value. An outline of the steps:
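Growth inhibition, relative to vehicle-treated controls, is the read-out. The test organism is a yeast strain with defined genetic alterations, cln2 rad14.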

A short description of assay [5]: NCI Yeast Anticancer Drug Screen. Data for the bub3 strain (AID 167). The settings on record: S. cerevisiae bub3 mutant strain, stronger effect = higher value. The procedure, abridged:
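Screening used yeast with an engineered genetic alteration affecting cell cycle control. Compound-exposed cultures were compared with vehicle cultures, and reduced growth was taken as inhibition.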

Assay [6] is described as follows: NCI Yeast Anticancer Drug Screen. Data for the mlh1 rad18 strain (AID 175). The settings on record: S. cerevisiae mlh1 rad18 strain growth inhibition, stronger effect = higher value. An outline of the steps:
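Cells of a genetically altered yeast strain, deficient in DNA damage repair, were treated with compound. Their growth was then compared with that of vehicle-treated cultures to give inhibition.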

[7] abbreviates: at 5.0 µM (retest, dose inferred, filed as 0.5).
[8] abbreviates: at 50.0 µM (retest, dose inferred, filed as 5.0).

For `COc1ccc(CN2CCCN(Cc3ccc(OC)cc3)C2Cc2cc(Cl)ccc2OC)cc1`, the growth inhibition in assay [1] (setting [7]) was -3%; in assay [1] (setting [8]), 58%; in assay [1] (at 50.0 µM) it was 82.4% (active); in assay [2] (setting [7]) it was -3%; in assay [2] (setting [8]), 61%; in assay [2] (at 50.0 µM), 48.8%. Besides, the growth inhibition is -44% in assay [3] (setting [7]); 63% in assay [3] (setting [8]); 80.7% (active) in assay [3] (at 50.0 µM); -6% in assay [4] (setting [7]); 19% in assay [4] (setting [8]); 33.4% in assay [4] (at 50.0 µM). For the same compound, the growth inhibition was -5% in assay [5] (setting [7]); 56% in assay [5] (setting [8]); 56.5% in assay [5] (at 50.0 µM); 18% in assay [6] (setting [7]); 85% (active) in assay [6] (setting [8]); 77.8% (active) in assay [6] (at 50.0 µM).

`O=C(C(=Cn1c(=S)[nH]c2ccc([N+](=O)[O-])cc21)C(=O)c1ccccc1)c1ccccc1`: the growth inhibition in assay [1] (setting [7]) is -10%; in assay [1] (setting [8]), 3%; in assay [1] (at 50.0 µM) it was 98% (active); in assay [2] (setting [7]), -14%; in assay [2] (setting [8]), -2%; in assay [2] (at 50.0 µM), 92.5% (active). For the same compound, the growth inhibition is -7% in assay [3] (setting [7]); 1% in assay [3] (setting [8]); 92.2% (active) in assay [3] (at 50.0 µM); -23% in assay [4] (setting [7]); -17% in assay [4] (setting [8]); 74.8% (active) in assay [4] (at 50.0 µM). The growth inhibition was -5% in assay [5] (setting [7]); 6% in assay [5] (setting [8]); 94.9% (active) in assay [5] (at 50.0 µM); -4% in assay [6] (setting [7]); 0% in assay [6] (setting [8]); 96.3% (active) in assay [6] (at 50.0 µM).

With `O=C(O)/C=C/c1c2ccccc2cc2ccccc12`, the growth inhibition in assay [1] (setting [7]) is 41%; in assay [1] (setting [8]) it was 96% (active); in assay [1] (at 50.0 µM), 97.1% (active); in assay [2] (setting [7]), 16%; in assay [2] (setting [8]) it was 98% (active); in assay [2] (at 50.0 µM), 96.5% (active). Moreover, the growth inhibition in assay [3] (setting [7]) is 27%; in assay [3] (setting [8]), 97% (active); in assay [3] (at 50.0 µM), 94.7% (active); in assay [4] (setting [7]) it was 9%; in assay [4] (setting [8]), 96% (active); in assay [4] (at 50.0 µM) it was 96.9% (active). The growth inhibition in assay [5] (setting [7]) was 71% (active); in assay [5] (setting [8]), 96% (active); in assay [5] (at 50.0 µM), 97.3% (active); in assay [6] (setting [7]), 47%; in assay [6] (setting [8]), 97% (active); in assay [6] (at 50.0 µM), 97.5% (active).

With `FC(F)(F)c1nc(Cl)nc2nc[nH]c12`, the growth inhibition in assay [1] (setting [7]) was 3%; in assay [1] (setting [8]) it was -9%; in assay [1] (at 50.0 µM) it was 26.4%; in assay [2] (setting [7]), -7%; in assay [2] (setting [8]) it was -2%; in assay [2] (at 50.0 µM), 6.1%. The growth inhibition in assay [3] (setting [7]) was -3%; in assay [3] (setting [8]), -10%; in assay [3] (at 50.0 µM) it was -31.4%; in assay [4] (setting [7]) it was -3%; in assay [4] (setting [8]) it was 0%; in assay [4] (at 50.0 µM) it was 17.4%. Also, the growth inhibition in assay [5] (setting [7]) is -1%; in assay [5] (setting [8]), 4%; in assay [5] (at 50.0 µM) it was -21.7%; in assay [6] (setting [7]), 0%; in assay [6] (setting [8]) it was -8%; in assay [6] (at 50.0 µM) it was -4.75%.

As to `Nc1ccc(O)c2ccccc12`, the growth inhibition was 19% in assay [1] (setting [7]); 80% (active) in assay [1] (setting [8]); 85.5% (active) in assay [1] (at 50.0 µM); -4% in assay [2] (setting [7]); 83% (active) in assay [2] (setting [8]); 63.8% in assay [2] (at 50.0 µM). Besides, the growth inhibition in assay [3] (setting [7]) is 7%; in assay [3] (setting [8]) it was 63%; in assay [3] (at 50.0 µM), 68.3%; in assay [4] (setting [7]), -10%; in assay [4] (setting [8]), 8%; in assay [4] (at 50.0 µM), 10.1%. Besides, the growth inhibition in assay [5] (setting [7]) was 7%; in assay [5] (setting [8]) it was 93% (active); in assay [5] (at 50.0 µM) it was 87.2% (active); in assay [6] (setting [7]), 11%; in assay [6] (setting [8]), 90% (active); in assay [6] (at 50.0 µM), 91% (active).

As for `CC(=O)Nc1ccc(/C=c2\sc3nnc(-c4cccnc4)n3c2=O)cc1`, the growth inhibition in assay [1] (setting [7]) was 33%; in assay [1] (setting [8]), 87% (active); in assay [1] (at 50.0 µM), 89.8% (active); in assay [2] (setting [7]), 7%; in assay [2] (setting [8]), 91% (active); in assay [2] (at 50.0 µM) it was 88% (active). For the same compound, the growth inhibition in assay [3] (setting [7]) is 6%; in assay [3] (setting [8]), 78% (active); in assay [3] (at 50.0 µM), 87.2% (active); in assay [4] (setting [7]), -5%; in assay [4] (setting [8]) it was 58%; in assay [4] (at 50.0 µM), 71% (active). Further, the growth inhibition in assay [5] (setting [7]) is 8%; in assay [5] (setting [8]), 94% (active); in assay [5] (at 50.0 µM), 80.5% (active); in assay [6] (setting [7]), -17%; in assay [6] (setting [8]), 95% (active); in assay [6] (at 50.0 µM), 86.5% (active).

For the compound `CCCCN(CCCC)CC(O)c1cccc2c(Cl)cccc12` (stereo not given), the growth inhibition was 15% in assay [1] (setting [7]); 54% in assay [1] (setting [8]); 86.5% (active) in assay [1] (at 50.0 µM); 8% in assay [2] (setting [7]); 75% (active) in assay [2] (setting [8]); 71.7% (active) in assay [2] (at 50.0 µM). For the same compound, the growth inhibition in assay [3] (setting [7]) was 13%; in assay [3] (setting [8]) it was 93% (active); in assay [3] (at 50.0 µM), 88.5% (active); in assay [4] (setting [7]), 8%; in assay [4] (setting [8]) it was 57%; in assay [4] (at 50.0 µM), 89.7% (active). The growth inhibition is 13% in assay [5] (setting [7]); 82% (active) in assay [5] (setting [8]); 94.8% (active) in assay [5] (at 50.0 µM); 24% in assay [6] (setting [7]); 88% (active) in assay [6] (setting [8]); 70.5% (active) in assay [6] (at 50.0 µM).

On to `C=C1C(=O)OC2C1CCC(=C)C1CC(O)C(=C)C12` (stereo not given), for which the growth inhibition in assay [1] (setting [7]) is 3%; in assay [1] (setting [8]), 44%; in assay [1] (at 50.0 µM), 92.2% (active); in assay [2] (setting [7]), 11%; in assay [2] (setting [8]), 64%; in assay [2] (at 50.0 µM), 94.2% (active). The growth inhibition is 0% in assay [3] (setting [7]); 70% (active) in assay [3] (setting [8]); 93.6% (active) in assay [3] (at 50.0 µM); 10% in assay [4] (setting [7]); 39% in assay [4] (setting [8]); 92.4% (active) in assay [4] (at 50.0 µM). In addition, the growth inhibition in assay [5] (setting [7]) was 2%; in assay [5] (setting [8]), 65%; in assay [5] (at 50.0 µM) it was 92.5% (active); in assay [6] (setting [7]), 8%; in assay [6] (setting [8]), 70% (active); in assay [6] (at 50.0 µM) it was 31.4%.

As for `O=C1C2=C(CCCC2)C(=O)C(Cl)C1Cl` (stereo not given), the growth inhibition in assay [1] (setting [7]) is 36%; in assay [1] (setting [8]), 98% (active); in assay [1] (at 50.0 µM), 97.8% (active); in assay [2] (setting [7]), 32%; in assay [2] (setting [8]), 99% (active); in assay [2] (at 50.0 µM) it was 99.3% (active). Moreover, the growth inhibition is 24% in assay [3] (setting [7]); 99% (active) in assay [3] (setting [8]); 99.5% (active) in assay [3] (at 50.0 µM); 9% in assay [4] (setting [7]); 99% (active) in assay [4] (setting [8]); 99.1% (active) in assay [4] (at 50.0 µM). In addition, the growth inhibition was 56% in assay [5] (setting [7]); 99% (active) in assay [5] (setting [8]); 99.5% (active) in assay [5] (at 50.0 µM); 62% in assay [6] (setting [7]); 99% (active) in assay [6] (setting [8]); 99.5% (active) in assay [6] (at 50.0 µM).

Take `CCCCCCCCCCCC(=O)N(CC)CC`: the growth inhibition in assay [1] (setting [7]) is -3%; in assay [1] (setting [8]), 99% (active); in assay [1] (at 50.0 µM) it was 99.8% (active); in assay [2] (setting [7]), 1%; in assay [2] (setting [8]), 99% (active); in assay [2] (at 50.0 µM) it was 99.9% (active). Moreover, the growth inhibition in assay [3] (setting [7]) was -4%; in assay [3] (setting [8]), 100% (active); in assay [3] (at 50.0 µM), 99.8% (active); in assay [4] (setting [7]), -1%; in assay [4] (setting [8]) it was 99% (active); in assay [4] (at 50.0 µM) it was 99% (active). In addition, the growth inhibition in assay [5] (setting [7]) is 2%; in assay [5] (setting [8]) it was 100% (active); in assay [5] (at 50.0 µM), 99.7% (active); in assay [6] (setting [7]), 14%; in assay [6] (setting [8]), 99% (active); in assay [6] (at 50.0 µM), 99.8% (active).
